# KCNQ2 pot = potentiators of rat KCNQ2 potassium channel. O88943. CHO-K1 KCNQ2, FluxOR thallium flux fluorescence; active compounds read high. B-score at 10 µM. hit rate 0.54% among 310,000. AID 2239;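 active means fluorescence ratio B-score at least 3 SD of library B-scores, with initial fluorescence B-score within 3 of them, cut at about 5.3 in these data; same plate scores as AID 2156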;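 further: B-score of peak minus minimum over baseline fluorescence ratio after K+ and Tl+ stimulus; positive B-score means potentiation of KCNQ2 with more thallium influx and brighter signal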
# Target sequence (O88943 whole entry, looked up): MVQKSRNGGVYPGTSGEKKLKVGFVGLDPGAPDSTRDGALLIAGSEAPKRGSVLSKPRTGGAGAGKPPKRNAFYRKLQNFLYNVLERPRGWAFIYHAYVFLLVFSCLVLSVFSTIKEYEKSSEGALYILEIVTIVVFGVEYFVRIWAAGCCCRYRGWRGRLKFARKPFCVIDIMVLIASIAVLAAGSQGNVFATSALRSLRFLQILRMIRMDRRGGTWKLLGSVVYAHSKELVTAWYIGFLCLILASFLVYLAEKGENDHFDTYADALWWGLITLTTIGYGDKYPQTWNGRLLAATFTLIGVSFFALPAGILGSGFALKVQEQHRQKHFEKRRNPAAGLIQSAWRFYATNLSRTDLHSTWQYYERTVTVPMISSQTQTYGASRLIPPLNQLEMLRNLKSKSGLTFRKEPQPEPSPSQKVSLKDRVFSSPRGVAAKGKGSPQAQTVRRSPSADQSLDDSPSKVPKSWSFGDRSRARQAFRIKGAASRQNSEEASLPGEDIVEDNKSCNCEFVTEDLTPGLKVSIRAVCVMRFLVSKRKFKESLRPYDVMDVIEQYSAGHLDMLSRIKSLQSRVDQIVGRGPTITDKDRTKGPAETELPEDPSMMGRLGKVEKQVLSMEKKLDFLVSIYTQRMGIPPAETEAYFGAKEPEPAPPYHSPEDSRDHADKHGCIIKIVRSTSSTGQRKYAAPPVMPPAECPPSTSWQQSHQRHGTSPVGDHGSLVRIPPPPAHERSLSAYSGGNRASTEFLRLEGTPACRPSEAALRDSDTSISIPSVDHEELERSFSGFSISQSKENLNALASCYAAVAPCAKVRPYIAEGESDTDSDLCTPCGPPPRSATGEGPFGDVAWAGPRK
# KCNQ2 block = KCNQ2 (rat) channel inhibition | O88943 | CHO-K1 KCNQ2, FluxOR thallium flux, 20 min; active compounds read low | B-score at 10 µM | hit rate 1.1% among 310,000 | AID 2156;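 active means fluorescence ratio B-score at most minus 3 library SDs, with starting brightness B-score within 2 library SDs, cut at about -5.5 in these data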
# KCNQ2 inh conf = rat KCNQ2 channel inhibition, confirmatory screen. hit rate 57% among 1,000. AID 493025. KCNQ2-expressing cells, thallium flux; active compounds read low. shares compounds with KCNQ2 block. activity change, negative = inhibition, % at 10 µM;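 further: 0% = vehicle wells and values are ratio percent relative to vehicle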
# KCNQ1 spec = human KCNQ1 activity in KCNQ2 inhibitor specificity screen; shares compounds with KCNQ2 block; KCNQ1-expressing cells, FluxOR thallium flux fluorescence; active compounds read low; activity change, negative = inhibition, % at 10 µM; hit rate 15% among 1,000;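 active means activity change at least 3 SD of negative controls below their mean in both duplicate wells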;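 further: CHO cells stably transfected with KCNQ1 and depolarized by potassium stimulus; peak minus minimum fluorescence over baseline after thallium addition; 0% = vehicle negative control and -100% = blank without thallium stimulus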
# CHO parental ctr = activity in parental CHO cells lacking KCNQ2; shares compounds with KCNQ2 block; thallium flux counter-screen; active compounds read low; activity change, % at 10 µM; hit rate 14% among 1,000;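 further: 0% = vehicle negative controls with stimulus buffer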
# KCNQ2 inh confirm = confirmation of rat KCNQ2 potassium channel inhibitors; shares compounds with KCNQ2 block; KCNQ2-expressing cells, automated patch clamp current; calls only at 10 µM; hit rate 49% among 550; AID 588531
# * hit, by the source's call; i = inactive; . = no result given; + = active, no number. In the library only some 1.6% were active in any assay of this set; here they are far more common. Unless noted, how the calls were made is not given here.
SMILES,KCNQ2 pot,KCNQ2 block,KCNQ2 inh conf,KCNQ1 spec,CHO parental ctr,others
COc1ccccc1CC(=O)Nc1cccc2ccccc12,.,i,.,.,.,
CCN1C(=O)CSC1=NC12CC3CC(CC(C3)C1)C2,-7.8,-7.8*,-32%*,-30%*,-30%*,KCNQ2 inh confirm=i
Cc1ccc2c(c1)c1c(n2CC(O)CNC(CO)(CO)CO)CCCC1 (configuration not stated),0.98,i,.,.,.,
OC(CNCC1CCCO1)COc1ccc(OCC(O)CNCC2CCCO2)cc1 (configuration not stated),0.91,i,.,.,.,
C#CC(C)(C)NC(=O)c1ccccc1OC,1.2,i,.,.,.,
C=CCn1c(SCC(=O)Nc2ccc(C(=O)OCC)cc2)nnc1-c1sc(N)nc1C,.,i,.,.,.,
COc1ccc(/C=N/N2CCN(c3ccccc3OC)CC2)cc1Br,.,i,.,.,.,
CC1CCC(NC(=O)Cn2ncc3ccccc32)CC1 (configuration not stated),0.23,i,.,.,.,
O=C1c2ccccc2CN1c1ccccc1,.,i,.,.,.,
CN(CC(=O)Nc1cccc2ccccc12)C(=O)c1cccc(S(=O)(=O)N(C)C)c1,.,i,.,.,.,
COc1cc2cc(C(c3nnnn3C3CCCCC3)N(C)C3CCCCC3)c(=O)[nH]c2cc1OC (configuration not stated),-11,-11*,i,i,i,
CN(C)c1nc(NCc2ccccc2)nc(N/N=C/c2ccc(Cl)cc2Cl)n1,-8.8,-8.8*,i,i,i,
CCOc1cc(/C=N/NC(=O)C(O)(c2ccccc2)c2ccccc2)ccc1OC(=O)c1ccco1,.,i,.,.,.,
Cc1ccc(O)c(C2=NNC(O)(C(F)(F)F)C2)c1 (configuration not stated),1.9,i,.,.,.,
Cc1ccc(-c2nnn(CC(=O)N(CCN3CCOCC3)C(C(=O)NC(C)(C)C)c3ccco3)n2)cc1 (configuration not stated),.,i,.,.,.,
CS(=O)(=O)N(Cc1ccco1)CC(O)Cn1c2ccccc2c2ccccc21 (configuration not stated),-8.2,-8.2*,-26%*,i,i,KCNQ2 inh confirm=+
CC(C)(C)N1CC(c2nc3ccccc3n2CCOc2ccccc2)CC1=O (configuration not stated),1.5,i,.,.,.,
Nc1nnc(-c2cccc(Cl)c2Cl)c(N)n1,0.16,i,.,.,.,
CCn1nc(NC(=O)c2ccccn2)c2cc3cc(C)ccc3nc21,1.1,i,.,.,.,
Cc1ccc(SCc2cn3c(C)csc3n2)cc1,-8.1,-8.1*,i,i,i,
Cn1c(SCC(=O)Nc2cccc(S(=O)(=O)NC3=NCCCCC3)c2)nnc1-c1ccncc1,.,i,.,.,.,
CCCSc1nc(NCc2ccco2)c2c3c(sc2n1)COC(C)(C)C3,-9.8,-9.8*,i,i,i,
O=C(CCN1CCN(c2ccccc2)CC1)c1ccc(Br)cc1,-8.2,-8.2*,-22%*,i,i,KCNQ2 inh confirm=i
CCOC(=O)c1cnc2c(OC)cccc2c1N1CCN(c2ccccc2OC)CC1,-12,-12*,-30%*,i,i,KCNQ2 inh confirm=i
CC1CN(S(=O)(=O)c2cccc(C(=O)N(CCc3ccccc3)Cc3ccccc3)c2)CC(C)O1 (configuration not stated),-8.3,-8.3*,-32%*,-27%*,i,KCNQ2 inh confirm=+
SMILES,KCNQ2 pot,KCNQ2 block,KCNQ2 inh conf,KCNQ1 spec,CHO parental ctr,others
C=CCn1c(SCC(=O)NCCO)nc2sc(C)c(C)c2c1=O,.,i,.,.,.,
O=C(CSc1nnc(-c2cccc(S(=O)(=O)N3CCCC3)c2)n1-c1ccccc1)Nc1ccc(C(=O)O)cc1,0.21,i,.,.,.,
C[C@@H](NC(=O)CN1C(=O)c2ccccc2S1(=O)=O)c1ccccc1,.,i,.,.,.,
O=C(c1cc(-c2ccccc2)nc2ccccc12)N1CCc2ccccc2C1,-7.8,-7.8*,-28%*,i,i,KCNQ2 inh confirm=+
COC(=O)C(NC(=O)c1ccccc1)c1ccccc1 (configuration not stated),.,i,.,.,.,
OCCC1CN(Cc2ccc3nonc3c2)CCN1Cc1ccsc1 (configuration not stated),.,i,.,.,.,
Cc1ccc[n+](CC(=O)c2ccc(NC(=O)c3ccccc3)cc2)c1C,.,i,.,.,.,
COc1ccc(OC)c(NC(=O)C2CCCC2)c1,2.4,i,.,.,.,
O=C(/C=C/c1ccco1)NC(=S)Nc1ccccc1N1CCOCC1,-7.2,-7.2*,i,i,i,
COc1ccc(C(=O)Nc2cc(OC)ccc2OC)cc1,0.02,i,.,.,.,
CC(=O)c1cn(CC(=O)Nc2ccccc2C)c2ccccc12,.,i,.,.,.,
O=C(c1ccc(Cl)c(S(=O)(=O)N2CCCC2)c1)N1CCN(c2ccccn2)CC1,0.71,i,.,.,.,
CCOC(=O)c1ccc(NC(=O)COc2ccc(S(=O)(=O)NC(C)CC)cc2)cc1 (configuration not stated),1,i,.,.,.,
CCOc1cc(CNc2ccc(Br)cc2)cc(Br)c1OCC(=O)NC(C)(C)C,-6.8,-6.8*,-24%*,i,i,KCNQ2 inh confirm=i
COC(=O)/C(=C\Nc1ccc(Cl)c2ccccc12)c1ncc(C(F)(F)F)cc1Cl,-8.4,-8.4*,-18%*,i,i,KCNQ2 inh confirm=i
CC(=O)c1cnc2c(-c3ccccc3)c(C)nn2c1C,.,i,.,.,.,
O=C(NC1CCCC1)C(c1ccncc1)N(C(=O)c1csnn1)c1ccc(Cl)cc1 (configuration not stated),0.41,i,.,.,.,
CCN(Cc1ccccc1)S(=O)(=O)c1cc(C(=O)NCC2CCCCC2)ccc1OC,.,i,.,.,.,
COc1ccc(NC(=O)c2ccccc2N(Cc2ccccc2)S(C)(=O)=O)cc1,.,i,.,.,.,
CCCCN(CC)C(=O)c1ccc(-c2ccccc2)cc1,-6.8,-6.8*,-26%*,i,i,KCNQ2 inh confirm=i
O=c1c2ccccc2nc(COc2ccccc2)n1/N=C/c1ccco1,-10,-10*,i,i,i,
O=c1[nH]nc2c3ccccc3cnn12,1,i,.,.,.,
Cc1ccc(Cl)cc1N1CCN(C(=O)CN2C(=O)c3cccc4cccc2c34)CC1,1.8,i,.,.,.,
COc1ccc2cc(C(c3nnnn3CCc3ccccc3)N3CCCC(C)C3)c(=O)[nH]c2c1 (configuration not stated),-8.6,-8.6*,-35%*,i,i,KCNQ2 inh confirm=+
COc1cc(/C=N/N=C(N)N)ccc1OCc1ccc(Cl)cc1,-9.4,-9.4*,i,i,i,
COc1ccc(N2CCN(c3nc4ccccc4n3CC(=O)c3ccccc3)CC2)cc1,-6.3,-6.3*,.,.,.,
CC1CCC(C(C)C)C(OC(=O)Cn2c(-c3ccc(Cl)cc3)[n+](C)c3ccccc32)C1 (configuration not stated),-6.7,-6.7*,-46%*,-46%*,-48%*,KCNQ2 inh confirm=+

# Screening results from PubChem.
